Test [1] in a line: Quantitative highthroughput screen to assess conditional lethalithy of NOMO1 cells grown in RPMI1640 with untreated serum (RPMI+s) (AID 1963876). Also: nearly all actives have a fitted effect of over 35% in size. Also: potency is read from the fitted curve at half-maximal effect.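 As to viability: 100% = DMSO wells and 0% = empty wells without cells.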 The method in brief: (§1)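 Each medium arm—HPLM with 10% dialyzed FBS, or RPMI1640 with 5 mM glucose and 10% untreated or dialyzed FBS—was screened against an 11-point, 3-fold compound titration for 48 h at 37 °C, with CellTiter-Glo luminescence as endpoint.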

The nature of test [2]: Quantitative highthroughput screen to assess conditional lethalithy of NOMO1 cells grown in RPMI1640 with dialyzed fetal bovine serum (RPMI+ds) (AID 1963877). Also: nearly all actives have a fitted effect of over 30% in size. Also: potency is read from the fitted curve at half-maximal effect.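 As to viability: series mostly up to about 46 µM; 100% = DMSO control wells and 0% = empty wells.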 The method in brief: as §1
The nature of test [3]: Quantitative highthroughput screen to assess conditional lethalithy of NOMO1 cells grown in Human Plasma-Like Medium with dialyzed fetal bovine serum (HPLM+ds) (AID 1963878). Also: nearly all actives have a fitted effect of over 35% in size. Also: potency is read from the fitted curve at half-maximal effect.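 As to viability: 100% = DMSO wells and 0% = empty wells on each plate.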 The method in brief:
as §1

The nature of test [4]: Quantitative highthroughput screen to assess conditional lethalithy of P12 Ichikawa cells grown in Human Plasma-Like Medium with dialyzed fetal bovine serum (HPLM+ds) (AID 1963879). Also: nearly all actives have a fitted effect of over 35% in size. Also: potency is read from the fitted curve at half-maximal effect. As to viability: series mostly up to about 46 µM. The settings on record: Potency: viability. The method in brief: as §1
Test [5] can be described thus: Quantitative highthroughput screen to assess conditional lethalithy of P12 Ichikawa cells grown in RPMI1640 with dialyzed fetal bovine serum (RPMI+ds) (AID 1963880). Also: nearly all actives have a fitted effect of over 35% in size. Also: potency is read from the fitted curve at half-maximal effect.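 As to viability: 100% = DMSO wells and 0% = empty wells on each plate.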 The settings on record: Potency: P12-Ichikawa viability. Put shortly: as §1
A short description of test [6]: Quantitative highthroughput screen to assess conditional lethalithy of P12 Ichikawa cells grown in RPMI1640 with untreated serum (RPMI+s) (AID 1963881). Also: nearly all actives have a fitted effect of over 35% in size. Also: potency is read from the fitted curve at half-maximal effect.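 As to viability: series mostly up to about 46 µM; 100% = DMSO wells and 0% = empty wells without cells.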 The settings on record: Potency: viability. The method in brief: as §1
Test [7] in a line: Quantitative highthroughput screen to assess conditional lethalithy of SEM cells grown in Human Plasma-Like Medium with dialyzed fetal bovine serum (HPLM+ds) (AID 1963882). Also: nearly all actives have a fitted effect of over 35% in size. Also: potency is read from the fitted curve at half-maximal effect. As to viability: series mostly up to about 46 µM. The method in brief: as §1
Test [8] can be described thus: Quantitative highthroughput screen to assess conditional lethalithy of SEM cells grown in RPMI1640 with unreated serum (RPMI+s) (AID 1963883). Also: nearly all actives have a fitted effect of over 35% in size. Also: potency is read from the fitted curve at half-maximal effect.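 As to viability: 100% = DMSO wells and 0% = empty wells without cells.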 Put shortly: as §1
Test [9] can be described thus: Quantitative highthroughput screen to assess conditional lethalithy of SEM cells grown in RPMI1640 with dialyzed fetal bovine serum (RPMI+ds) (AID 1963884). Also: nearly all actives have a fitted effect of over 35% in size. Also: potency is read from the fitted curve at half-maximal effect.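 As to viability: series mostly up to about 46 µM; 100% = DMSO control wells and 0% = empty wells without cells.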 Put shortly:
as §1

Test [10] can be described thus: Cellular viability qHTS for adrenocortical cancer (ACC) cell line SW-13 (AID 1963989).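 Also: cells grown in serum-free medium with ITS supplement; % is scaled to controls: 0 for no effect and ±100 for the full control effect; nearly all actives have a fitted effect of over 65% in size.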 The settings on record: SW-13 ACC cells viability, CellTiter-Glo, 48 h; activity (max response): active compounds read low. The method in brief: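 Compound titrations (up to 46 uM final, in DMSO) were applied to SW-13 cells for 48 h at 37C/5% CO2. Reading used CellTiter-Glo after 20 min at room temperature; fitted curves yielded IC50 and efficacy.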

SMILES strings stand for the structures. Records with an inconclusive call do not appear. Unmarked numbers belong to inactive results. Active and inactive are the calls of the source. Calls follow the shape of the dose curve; as a rule, active = well fitted curve in the direction sought with a large enough effect; inconclusive = small, poorly fitted or top-dose-only effect, or another doubt; inactive = no such curve, though single readings can be large; an effect the other way counts as inactive or inconclusive.

For the compound `O=C1c2c(O)cccc2[C@@H]([C@@H]2O[C@H](CO)[C@@H](O)[C@H](O)[C@H]2O)c2cc(CO)cc(O)c21`, the Potency result in test [1], in test [2], in test [3], in test [4], in [5] and in test [6] was “inactive” each time. The Potency entry in test [7], in test [8] and in test [9] was “inactive” in each case.
Consider `CC1(C)SCCN(S(=O)(=O)c2ccc(OCC#CCO)cc2)[C@@H]1C(=O)NO`, for which the Potency entry in test [1], in [2], in [3], in test [4], in test [5] and in test [6] was “inactive” throughout. Besides, the Potency result in test [7], in [8] and in test [9] was “inactive” throughout.
`CCN(CC)CCNC(=O)c1c(C)[nH]c(C=C2C(=O)Nc3ccc(F)cc32)c1C`: the Potency was 303 nM (active) in [1]; 303 nM (active) in test [2]; 171 nM (active) in test [3]; 270 nM (active) in test [4]; 340 nM (active) in test [5]; 481 nM (active) in [6].
`CCCCCCCc1ccc(CCc2cccc(O)c2C(=O)O)cc1`: the Potency entry in test [1], in [2], in [3], in test [4] and in [5] was “inactive” in each case.
Regarding `Cc1cc(Nc2cc(N3CCN(C)CC3)nc(C=Cc3ccccc3)n2)n[nH]1`, the Potency in [1] was 3030 nM (active); in test [2], 3400 nM (active); in [3], 3030 nM (active); in test [4] it was 2150 nM (active); in test [5] it was 2700 nM (active); in [6] it was 3030 nM (active). Besides, the Potency in test [7] was 540 nM (active); in test [8] it was 540 nM (active); in test [9], 429 nM (active).
For `Nc1ncnc2c1ncn2[C@@H]1O[C@@H](CO)[C@H](O)[C@H]1O`, the Potency entry in test [1], in test [2], in test [3], in test [4], in [5] and in [6] was “inactive” each time.
`C[C@H]1[C@H](NC(=O)C(=NOC(C)(C)C(=O)O)c2csc(N)n2)C(=O)N1S(=O)(=O)O`: the Potency result in test [1], in test [2], in test [3], in test [4], in test [5] and in [6] was “inactive” in each case. Moreover, the Potency result in test [7] and in test [8] was “inactive” each time.
Take `C=CC[N+]1([C@H]2C[C@H]3[C@@H]4CC[C@H]5C[C@H](O)[C@@H](N6CCOCC6)C[C@]5(C)[C@@H]4CC[C@]3(C)[C@H]2OC(C)=O)CCCC1`: the Potency result in test [1], in [2], in test [3], in test [4], in test [5] and in test [6] was “inactive” throughout. Further, the Potency result in test [7] and in test [8] was “inactive” each time.
For the compound `OCCn1cc(-c2ccc3c(c2)CCC3=NO)c(-c2ccncc2)n1`, the Potency result in [1], in test [2], in [3], in [4], in [5] and in test [6] was “inactive” each time. Further, the Potency result in test [7], in [8] and in test [9] was “inactive” throughout.
For the compound `Cc1[nH]c2ccccc2c1CCNCc1ccc(C=CC(=O)NO)cc1`, the Potency in test [1] is 743 nM (active); in test [2], 743 nM (active); in test [3], 526 nM (active); in [4], 590 nM (active); in test [5], 662 nM (active); in [6], 469 nM (active). Moreover, the Potency is 209 nM (active) in test [7], 264 nM (active) in test [8] and 264 nM (active) in [9].
In the case of `CCN1CCN(C(=O)N[C@H](C(=O)N[C@@H]2C(=O)N3C(C(=O)O)=C(CSc4nnnn4C)CS[C@@H]23)c2ccc(O)cc2)C(=O)C1=O`, the Potency entry in test [1], in test [2], in test [3], in [4], in test [5] and in test [6] was “inactive” each time. Moreover, the Potency result in test [7], in test [8] and in test [9] was “inactive” each time.
Take `COc1cccc2c1C(=O)c1c(O)c3c(c(O)c1C2=O)C[C@@](O)(C(C)=O)C[C@H]3O[C@H]1C[C@H](N)[C@H](O)[C@H](C)O1`: the Potency is 264 nM (active) in test [1]; 235 nM (active) in test [2]; 264 nM (active) in [3]; 264 nM (active) in test [4]; 209 nM (active) in [5]; 209 nM (active) in test [6]. Further, the results for the Potency in test [7], in test [8] and in [9] were 83.3 nM (active), 46.9 nM (active) and 83.3 nM (active), respectively.
Take `C[C@H](NCc1ccc2c(c1)nc(NC(=O)c1ccc(-c3cn[nH]c3)s1)n2CCc1ccccc1)C(C)(C)C`: the Potency was 9350 nM (active) in test [1]; 6620 nM (active) in test [2]; 5900 nM (active) in test [3]; 11800 nM (active) in test [4]; 11800 nM (active) in [5]; 9350 nM (active) in test [6]. Also, the Potency in test [7] was 469 nM (active); in [8] it was 526 nM (active); in test [9], 74.3 nM (active).
Take `COC(=O)[C@@H]1CC2=CC(=O)CC[C@]2(C)[C@@]23O[C@@H]2C[C@@]2(C)[C@H](CC[C@@]24CCC(=O)O4)[C@@H]13`: the Potency entry in test [1], in test [2], in test [3], in [4], in test [5] and in test [6] was “inactive” throughout. Besides, the Potency entry in test [7], in [8] and in test [9] was “inactive” throughout.
As for `Cc1cccc(C#Cc2ccccc2)n1`, the Potency result in [1], in [2], in test [3], in test [4], in test [5] and in test [6] was “inactive” throughout. In addition, the Potency entry in test [7] and in test [8] was “inactive” throughout. In addition, the Potency in test [9] is 13200 nM (active).
Take `COC(=O)C1=C(C)NC(C)=C(C(=O)OC(C)C)C1c1cccc2nonc12` (stereo not drawn): the Potency result in test [1], in test [2], in [3], in test [4], in [5] and in test [6] was “inactive” each time. In addition, the Potency entry in test [7], in test [8] and in test [9] was “inactive” in each case. Besides, the activity (max response) in test [10] was 6.25%.

The record behind these values is PubChem BioAssay (NCATS).
